Compound activity deposited in PubChem by several laboratories.
Mdm2-MdmX inh = inhibitors of human Mdm2-MdmX association, primary screen, cell-based, luminescence, split luciferase, SaOS-2, uHTS; SaOS-2 split-luciferase Mdm2/MdmX complementation; inhibition, % at 8 µM; 330,000 tested, 3% active; AID 485346, 2010;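 active means inhibition of at least 50% at 8 µM in the primary screen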
Target sequence (O15151 whole entry, looked up): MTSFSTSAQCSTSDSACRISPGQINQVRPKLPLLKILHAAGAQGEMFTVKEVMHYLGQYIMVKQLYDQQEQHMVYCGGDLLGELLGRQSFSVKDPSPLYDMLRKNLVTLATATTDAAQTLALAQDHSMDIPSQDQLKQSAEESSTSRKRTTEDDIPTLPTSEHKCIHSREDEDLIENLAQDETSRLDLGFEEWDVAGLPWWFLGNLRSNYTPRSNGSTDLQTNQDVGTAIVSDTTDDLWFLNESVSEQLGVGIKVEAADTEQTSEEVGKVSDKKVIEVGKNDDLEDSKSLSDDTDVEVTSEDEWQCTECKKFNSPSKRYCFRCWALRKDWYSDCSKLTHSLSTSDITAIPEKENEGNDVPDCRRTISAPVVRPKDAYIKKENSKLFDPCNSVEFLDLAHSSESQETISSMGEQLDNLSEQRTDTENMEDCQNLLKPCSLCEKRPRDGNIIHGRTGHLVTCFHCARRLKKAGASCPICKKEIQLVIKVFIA
Target sequence (Q00987 whole entry, looked up): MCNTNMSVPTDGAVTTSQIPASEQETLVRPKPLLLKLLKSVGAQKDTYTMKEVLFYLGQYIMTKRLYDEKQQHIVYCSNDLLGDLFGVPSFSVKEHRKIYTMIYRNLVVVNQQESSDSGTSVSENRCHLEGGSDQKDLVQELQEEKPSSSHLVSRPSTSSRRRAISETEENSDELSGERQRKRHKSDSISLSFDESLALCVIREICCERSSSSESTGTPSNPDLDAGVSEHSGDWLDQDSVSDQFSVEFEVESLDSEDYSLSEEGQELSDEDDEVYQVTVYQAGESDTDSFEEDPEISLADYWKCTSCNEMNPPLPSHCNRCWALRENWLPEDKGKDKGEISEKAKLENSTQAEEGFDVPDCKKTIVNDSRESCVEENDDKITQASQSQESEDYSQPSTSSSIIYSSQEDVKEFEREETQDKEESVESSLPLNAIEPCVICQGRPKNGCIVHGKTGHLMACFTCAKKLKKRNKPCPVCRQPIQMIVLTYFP
MPTP inh = mitochondrial permeability transition pore inhibitors, primary screen, biochemical, isolated mouse mitochondria, absorbance. Ca2+ swelling absorbance, 30 min. inhibition, % at 10 µM. 360,000 tested, 1.4% active;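 active means inhibition of 50% or more, scaled per plate between neutral and stimulator controls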;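 further: 0% = DMSO wells given calcium and 100% = 1 mM EGTA wells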
Calb FLC = C. albicans growth inhibition with fluconazole, primary screen, CaCi-2 strain, Alamar Blue fluorescence; 300,000 tested, 0.57% active; C. albicans CaCi-2 (fluconazole-resistant clinical isolate) + fluconazole, 48 h; growth inhibition, % (no concentration beside the values);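 active means growth inhibition above about 58% in most replicates, limit read from the data, passing the limit was not always enough; inconclusive means exactly half the replicates above a set limit; inactive means most replicates below a set limit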;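 further: all wells also contain fluconazole at 8 µg/ml as a sub-toxic cotreatment; 0% = median of DMSO wells and 100% = median of geldanamycin control wells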
SKKanGAS inh = S. pyogenes SKKanGAS growth inhibitors in kanamycin, primary screen, streptokinase expression inhibitor project, SKKanGAS strain, BacTiter-Glo luminescence. 6 h. inhibition, % at 7.5 µM. 300,000 tested, 1.3% active. AID 1662, 2009;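 active means mean replicate score, as percent of positive control median, at least 50; inconclusive means mean below 50 but one replicate at or above 50; inactive means mean and every replicate below 50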;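 further: strain carries kanamycin resistance gene driven by streptokinase promoter and grows in 40 µg/ml kanamycin; loss of luminescence reflects streptokinase promoter inhibition or plain growth inhibition; 0% = median of DMSO wells and 100% = positive control at its reference dose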
CSC inhib = cancer stem cell viability inhibitors, primary screen, luminescence | cancer stem cell-like cells viability | inhibition, % at 7.5 µM | 300,000 tested, 1.1% active; in the data active means inhibition above about 75%; inconclusive means no clear call, values can overlap the other calls; tested in HMLE shEcad cells
Beta apoptosis = inhibitors of cytokine-induced beta cell apoptosis, primary screen, luminescence; protection from apoptosis, % (no concentration beside the values); INS-1E cytokine-induced death, ATP luminescence, 48 h; percent of positive-control rescue, neutral wells zero; 300,000 tested, 0.8% active;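 active means Every replicate reaches about 75%, or at least half do and their mean reaches it too, limit read from the data; inconclusive means At least half of replicates reach the limit but their mean does not; inactive means Under half of replicates reach the limit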;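 further: 0% = cytokine-treated negative control wells and 100% = positive control rescue; higher means more ATP so stronger rescue from cytokine killing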
An asterisk follows results filed as active; ? = inconclusive; nt = no result shown. The list is not random: actives were taken first. Their share in the collection is about 5.4%.

SMILES | Mdm2-MdmX inh | MPTP inh | Calb FLC | SKKanGAS inh | CSC inhib | Beta apoptosis
Cc1ccc(C)c(NC(=O)CCc2ccc(S(=O)(=O)NC3CCCCC3)cc2)c1 | 16.2 | -0.1 | -12.1 | 5.1 | -8.4 | 12.6
CCOc1cc(/C=N/N2CCOCC2)ccc1OCc1ccc(C(=O)OC)o1 | 9.9 | 0.8 | -3.7 | -0.9 | nt | -3.3
CN(CC(=O)Nc1ccc(S(=O)(=O)N2CCCC2)cc1)Cc1ccc(Cl)cc1Cl | 6.7 | 5.8 | 0.3 | 5.2 | 11.0 | -0.3
O=C(c1cc(-c2cccc(Cl)c2)nc2ccccc12)N1CCN(c2ccccn2)CC1 | 27.0 | 0.5 | 7.6 | 17.4 | 35.9 | 96.5*
CC1(C)S[C@@H]2[C@H](NC(=O)COc3ccccc3)C(=O)N2C1C(=O)OCc1cc2ccccc2n1S(=O)(=O)c1ccccc1 (some centres not stated) | nt | nt | 4.0 | 77.8* | -13.2 | -2.2
CCn1c(=O)cc(SCC(=O)NCc2ccc(C)cc2)c2ccccc21 | 32.1 | -1.1 | -8.3 | -2.7 | 28.1 | 3.2
CN(C)/C=C1/OC(=O)C(C#N)=C1c1ccc(Cl)cc1 | 13.0 | 0.5 | -1.3 | 0.0 | 11.2 | -0.5
CC1Oc2cc3oc4c(O)c5c(cc4c(=O)c3c(O)c2C1(C)C)C=CC(C)(C)O5 (configuration not stated) | 17.5 | nt | -3.6 | 70.0* | -6.8 | 2.0
COC(=O)c1ccc(OCC(O)CN2CCN(CC(O)COc3ccc(C(=O)OC)cc3)CC2)cc1 (configuration not stated) | 20.6 | -1.6 | -12.1 | -3.3 | 5.2 | -2.1
Cc1ccc(C(=O)NC(=S)NNC(=O)c2ccccc2)cc1 | 22.2 | 9.5 | 14.5 | 76.6* | -15.5 | 2.2
Cc1cc(C(=O)O/N=C(\N)c2ccc(C(C)(C)C)cc2)no1 | -102.8 | -1.3 | 3.7 | 4.4 | 9.5 | 2.9
Cn1nnnc1SCC(=O)N1CCN(c2ccc(Cl)cc2)CC1 | -2.2 | -0.8 | -13.3 | -20.3 | -3.2 | -1.6
Cc1cccc(-n2c(SCC(=O)Nc3ncc(Cl)cc3Cl)nc3ccccc32)c1 | nt | 4.9 | 44.6 | 36.6 | 50.0 | -1.4
O=C(CSc1nnc2ncccn12)N1CCCCCC1 | -4.1 | -0.3 | 2.8 | 2.2 | -12.5 | -8.6
CCc1nnc(NS(=O)(=O)c2ccc(NCc3cc(Cl)ccc3O)cc2)s1 | 18.8 | -0.5 | 18.0 | 11.0 | nt | -8.8
COCc1c(C(C)C)nc(C(C)C)c(/C=C/[C@@H](O)C[C@@H](O)CC(=O)O)c1-c1ccc(F)cc1 | nt | nt | 112.3* | 7.4 | 105.8* | 45.7
CCCOc1ccc(C(=O)NNC(=S)NC(=O)CC)cc1 | 47.2 | -1.9 | 84.9* | 105.9* | 24.2 | 70.8
O=C(N/N=C/c1sc(N2CCOCC2)nc1-c1ccccc1)c1ccc(O)cc1 | -11.8 | 1.5 | -1.7 | 9.4 | -2.7 | 13.0
Cc1ccc(-c2c[n+](Cc3ccc(Cl)cc3)c3n2CCC3)cc1 | 35.4 | 4.4 | 19.5 | 8.1 | 20.5 | 108.6*
NS(=O)(=O)c1cccc(NC(=O)CSc2nnc(NC3CC3)s2)c1 | nt | -0.7 | nt | nt | nt | nt
O=C(NCC1CCCO1)C1CCCN(c2ncccn2)C1 (configuration not stated) | -15.8 | -1.8 | 0.4 | -2.5 | -3.2 | -0.1
CCc1ccccc1NC(=S)N(Cc1cccs1)C1CCCC1 | -15.6 | 1.4 | 12.6 | 7.7 | -12.9 | -0.9
CCCC(=O)C1=C(c2ccccc2)C(C#N)(C#N)C(C#N)=C1N | 9.0 | 2.1 | 27.3 | -4.8 | -8.6 | -3.9
COc1ccccc1Nc1nc(N)nc(CN2CCN(c3ccccc3F)CC2)n1 | -13.0 | -1.0 | 9.3 | 62.4* | -12.3 | -1.0
O=C(O)c1cnc(-c2ccccc2)nc1Sc1ccccc1Cl | 12.9 | 8.6 | 96.0* | 9.2 | 19.0 | 6.6
SMILES | Mdm2-MdmX inh | MPTP inh | Calb FLC | SKKanGAS inh | CSC inhib | Beta apoptosis
CSc1nn2c(C(F)(F)F)cc(C(F)(F)F)nc2c1C(=O)O | -21.9 | 3.2 | 112.1* | -4.3 | 7.8 | -7.8
Cc1cc(C(=O)N/N=C/c2cc(Br)cc(Br)c2OC(=O)c2ccccc2)n[nH]1 | 48.1 | nt | 36.3 | 18.0 | nt | 94.4*
COc1cc(/C=C2\C(=N)N3N=C(N4CCOCC4)SC3=NC2=O)ccc1OC(=O)c1ccccc1 | 15.8 | 0.0 | -6.6 | 2.4 | -2.4 | 4.6
O=c1[nH][nH]c(=O)c2c(NS(=O)(=O)c3ccccc3)cccc12 | -9.9 | -2.8 | -34.1 | 8.3 | 9.4 | 0.5
Cc1cc(NC(=S)N(Cc2ccc(Cl)cc2)Cc2ccc(C(=O)O)cc2)ccc1Cl | 0.7 | -3.4 | 16.6 | 64.4* | 5.0 | -2.4
O=C(NC(=S)N(CCCCO)C1CCCCC1)c1sc2ccccc2c1Cl | 44.7 | -1.6 | -9.1 | 88.6* | 19.1 | 10.4
COc1ccc(/C=N/N(c2ccccc2)c2ccccc2)cc1O | 1.4 | 2.8 | 6.7 | 4.4 | 80.7* | 6.7
Cc1nn(-c2ccccc2)c(C)c1/C=N/NC(=O)c1cc(-c2cccc3ccccc23)n[nH]1 | 45.7 | -4.9 | 28.5 | 51.0* | 60.1 | 8.3
COc1ccc(C(=O)NNC(=S)NC(=O)c2ccc(OC)cc2)cc1 | 8.3 | 4.1 | 67.8 | 94.0* | 2.1 | nt
Cc1ccc(O)c(C(=O)CC(=O)c2ccccc2Cl)c1 | 4.9 | 2.5 | 108.1* | 80.9* | 5.7 | 18.8
Cc1cccc2c(C(=O)N3CCN(c4ccccn4)CC3)cc(-c3cccc(Br)c3)nc12 | 36.2 | 2.1 | 0.8 | 17.1 | 21.9 | 111.7*
CCOC(=O)Cc1csc(NC(=O)COc2ccc(N(C)S(=O)(=O)c3cccs3)cc2)n1 | 12.3 | -3.6 | -2.5 | 3.5 | 7.3 | -10.1
CC(C)c1c(C(=O)N/N=C/c2cccc(OCc3ccc(F)cc3)c2)nnn1-c1nonc1N | 27.4 | 6.4 | -11.5 | 87.5* | 26.4 | 0.1
CCN(CC)S(=O)(=O)c1ccc(C(=O)Nc2nnc(NC(=S)Nc3ccccc3)s2)cc1 | 44.7 | 7.5 | -0.2 | 31.9 | 69.9 | 0.1
CN(C)S(=O)(=O)c1cccc(NC(=S)N/N=C/c2ccc(O)c(O)c2O)c1 | nt | 1.4 | 76.7* | -15.8 | nt | nt
C[C@@H]1O[C@H](C2CCCCC2)Cc2[nH][nH]c(=O)c21 | nt | -1.2 | nt | nt | nt | nt
CC1(c2ccc3c(c2)OCCO3)NC(=O)N(CC(=O)c2ccc[nH]2)C1=O (configuration not stated) | -12.7 | -0.3 | nt | nt | -3.5 | -4.0
CCOc1cc(/C=N/Nc2ccc(C(=O)O)cc2)ccc1OC(=O)c1ccccc1C | 2.4 | 7.0 | 20.0 | 75.1* | 4.5 | 6.4
Cc1onc(-c2c(F)cccc2Cl)c1C(=O)NNC(=O)C1CCN(Cc2ccccc2)CC1 | -21.7 | -1.5 | 91.6* | -6.9 | -1.0 | -3.8
CC(C)NC(=O)CN1C(=O)c2ccccc2S1(=O)=O | -14.5 | 1.6 | -1.5 | -1.8 | -8.1 | -3.6
O=C(O)c1cc(S(=O)(=O)O)cc(Nc2c3ccccc3nc3ccccc23)c1O | 4.4 | 1.3 | 7.5 | -3.2 | -7.6 | -10.0
CN(C)S(=O)(=O)N1CCC(Cc2ccccc2)CC1 | 5.8 | 0.0 | -11.0 | 5.3 | -9.6 | -0.5
